Measurements published in the supplement of paper PMC9177965.
“And” between values parts separate entries of the source, which are not always exact repeats. Equal entries are not always repeated.

test system: HT29 RNF43 G659fs (RNF43 659mut, CRISPR-edited); test: cell viability activity relative to DMSO (negative = inhibition); higher = more viable cells (less growth inhibition); conditions: 5 µM; 96 h
Protocol: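 Broad Repurposing Library primary screen at a single dose of 5 uM. HT29 sg-Ctrl and HT29 RNF43 G659fs CRISPR-edited isogenic cells were seeded at 2500 cells/well in 384-well plates in duplicate and treated for 96 h. Viability was read by CellTiter-Glo and reported as % activity relative to DMSO, with MG132 as the positive control (negative = growth inhibition).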

Row | SMILES | cell viability activity
1 | COc1cc2cc(c1Cl)N(C)C(=O)C[C@H](OC(=O)C(C)C)[C@]1(C)O[C@@H]1[C@H](C)[C@@H]1C[C@@](O)(NC(=O)O1)[C@H](OC)/C=C/C=C(\C)C2 | -66.8%
2 | COc1cc([C@@H]2c3cc4c(cc3[C@H](O)[C@H]3COC(=O)[C@H]23)OCO4)cc(OC)c1OC | -59.9%
3 | CC[C@@]1(O)C(=O)OCc2c1cc1n(c2=O)Cc2cc3ccccc3nc2-1 | -94%
4 | C/C=C(\C)C(=O)N[C@@H](c1ccccc1)[C@@H](O)C(=O)O[C@H]1C[C@@]2(O)[C@@H](OC(=O)c3ccccc3)[C@@H]3[C@]4(OC(C)=O)CO[C@@H]4C[C@H](O)[C@@]3(C)C(=O)[C@H](OC(C)=O)C(=C1C)C2(C)C | -68.1%
5 | CC1CC(C)C(=O)C(C(O)CC2CC(=O)NC(=O)C2)C1 (stereo not drawn) | -82.5%
6 | O=C(C[C@H]1NCCC[C@@H]1O)Cn1cnc2cc(Br)c(Cl)cc2c1=O | -91.6%
7 | CC(=O)O[C@H]1C[C@H](O[C@H]2[C@@H](O)C[C@H](O[C@H]3[C@@H](O)C[C@H](O[C@H]4CC[C@@]5(C)[C@H](CC[C@@H]6[C@@H]5C[C@@H](O)[C@]5(C)[C@@H](C7=CC(=O)OC7)CC[C@]65O)C4)O[C@@H]3C)O[C@@H]2C)O[C@H](C)[C@H]1O[C@@H]1O[C@H](CO)[C@@H](O)[C@H](O)[C@H]1O | -89.7%
8 | COc1cc2c(c(OC)c1OC)-c1ccc(OC)c(=O)cc1[C@@H](NC(C)=O)CC2 | -55.9% and -56.4%
9 | CCN(CC)CCO[C@H]1CC[C@@]2(C)C(=CC[C@@H]3[C@@H]2CC[C@]2(C)C(=O)CC[C@@H]32)C1 | -67.5%
10 | C[C@@H]1O[C@@H](O[C@@H]2C=C3CC[C@@H]4[C@H](CC[C@]5(C)[C@@H](c6ccc(=O)oc6)CC[C@]45O)[C@@]3(C)CC2)[C@H](O)[C@H](O)[C@H]1O | -81.8%
11 | C/C1=C/C[C@@H](/C(C)=C/c2csc(C)n2)OC(=O)C[C@H](O)C(C)(C)C(=O)[C@H](C)[C@@H](O)[C@@H](C)CCC1 | -63.7%
12 | N#CC(C#N)=NNc1cccc(Cl)c1 | -83.3%
13 | COC(=O)NC(=S)Nc1ccccc1NC(=S)NC(=O)OC | -31.4%
